Data on 92 molecules can be found in PubChem BioAssay AID1861 (The Scripps Research Institute Molecular Screening Center, 2009).

Hit rate of the full screen: of about 290,000 compounds, about 3,100 (1.1%) were called active. Cut-off read from the data, not from the text of the source: active = inhibition above about 16% (passing the limit was not always enough); inactive = the rest. This excerpt belongs to a sample that is enriched for actives.

The assay deals with Neuropeptides B/W receptor type 1 (Homo sapiens) (UniProt P48145). In words: blockers of human neuropeptide B/W receptor 1 – cell-based, fluorescence, single concentration, primary screen (AID 1861).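 Note: cells stimulated with the agonist NPW; 0% = agonist with vehicle and 100% = vehicle without agonist.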 Conditions: GPR7-expressing cells, fluorescence antagonist assay; at 4.4 µM; active compounds read high.
Sequence of Neuropeptides B/W receptor type 1 (Homo sapiens) (P48145 whole entry, looked up): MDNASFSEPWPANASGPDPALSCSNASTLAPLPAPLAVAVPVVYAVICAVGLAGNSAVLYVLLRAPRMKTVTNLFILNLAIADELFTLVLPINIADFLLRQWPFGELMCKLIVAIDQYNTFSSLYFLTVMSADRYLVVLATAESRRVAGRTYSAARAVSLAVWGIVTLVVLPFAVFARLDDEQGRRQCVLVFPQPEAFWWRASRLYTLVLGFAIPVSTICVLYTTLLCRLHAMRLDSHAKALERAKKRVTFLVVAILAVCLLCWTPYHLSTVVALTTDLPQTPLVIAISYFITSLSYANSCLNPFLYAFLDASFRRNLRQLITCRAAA
As to `Cc1ccc(C)c(S(=O)(=O)n2cnc3ccccc32)c1`, the inhibition is 8% (inactive). To `COc1ccc(-c2cn(-c3ccc(OC)cc3)c(=S)[nH]2)cc1` belongs 10.2% (inactive); to `COc1ccc(Cn2c(C)c(C)c(C#N)c2NC(=O)Nc2ccc(F)cc2)cc1`, -4.33% (inactive).

Consider `Cc1cc(-c2n[nH]c(=S)n2/N=C/C(Br)=C/c2ccccc2)n[nH]1`, for which the inhibition was 4.93% (inactive).

In the case of `O=C(COc1ccc(S(=O)(=O)NCc2ccccc2)cc1)N1CCOCC1`, the inhibition is 4.86% (inactive). Regarding `Cc1ccc(O)c(NC(=O)COc2cc(C)ccc2C)c1`, the inhibition is 10.6% (inactive). To `CCc1ccc(NC(=O)CN2C(=O)COc3ccc(S(=O)(=O)N4CCCC4)cc32)cc1` belongs -5.64% (inactive); to `O=C(NC1CCCC1)C(c1ccco1)N(C(=O)c1csnn1)c1ccccc1` (configuration not stated), -7.05% (inactive); to `O=C(COC(=O)c1ccc(F)cc1)Nc1nc2ccc([N+](=O)[O-])cc2s1`, -8.84% (inactive). To `COC(=O)c1cc(N2CCNCC2)nc2ccccc12` belongs 1.6% (inactive). As for `O=C(NC(=O)c1ccccc1)Nc1ccccc1O`, the figure is 40.9% (active).

As to `CCN(CC)S(=O)(=O)c1ccc(NC(=O)c2cnc(C)cn2)cc1`, the inhibition was -18.4% (inactive). In the case of `Cc1cccc(NC(=O)C(C)SCc2ccccc2)c1` (configuration not stated), the inhibition was -8.07% (inactive). To `CCCCCCn1c(CN2CCCCC2)nc2c1c(=O)n(C)c(=O)n2C` belongs 0.86% (inactive). Turning to `S=C(NCCC1=CCCCC1)Nc1ccccc1`, the inhibition is 8.55% (inactive). To `Nc1nnc(SCC(=O)Nc2ccc3nc(SCC(=O)Nc4ccccc4)sc3c2)s1` belongs 30.6% (active); to `CN(C)c1ccc(Nc2c3c4c(cccc4n(C)c2=O)C(=O)c2ccccc2-3)cc1`, -1.09% (inactive).

Consider `O=C(NCCN1CCOCC1)c1ccc(/C=C2\Sc3ccccc3N(Cc3ccc(F)cc3)C2=O)cc1`, for which the inhibition was 4.73% (inactive). As for `CN(CC(=O)NCCc1ccccn1)S(=O)(=O)c1ccc(Cl)cc1`, the figure is -4.58% (inactive); as for `COc1ccccc1C(=O)N/C(=C/c1ccco1)C(=O)Nc1ccc(C(=O)O)cc1`, 0.36% (inactive). To `O=C(Nc1ccccc1Cl)/C(Cl)=C(\Cl)S(=O)c1ccccc1` (configuration not stated) belongs 23.4% (active); to `CC(=O)N1c2ccc(S(=O)(=O)N3CCC(C(=O)NCc4ccc(F)cc4)CC3)cc2CC1C` (configuration not stated), -4.2% (inactive); to `C=CS(=O)c1sc(Cl)c(N2CCOCC2)c1[N+](=O)[O-]` (configuration not stated), 3.73% (inactive). To `Cc1cccc(N(C(=O)c2sc(C)nc2C)C(C(=O)NCC2CCCO2)c2ccccc2)c1` (configuration not stated) belongs -10.3% (inactive). With `CCN(CC)Cc1c(C(=O)OC)nnn1-c1nonc1N`, the inhibition is 36.6% (active).

As for `O=C(Nc1ccc2c(c1)OCO2)C1CC(c2c(F)cccc2Cl)=NO1` (configuration not stated), the inhibition is 29% (active). To `CCc1ccccc1N(CC(=O)NCCSCc1ccco1)S(C)(=O)=O` belongs -3.47% (inactive); to `COc1ccc2c(c1)c(C(=O)N/N=C/c1cccs1)c(C)n2C`, -1.8% (inactive). Turning to `N=c1c2c(-c3ccccc3)c(-c3ccccc3)n(Cc3ccccc3)c2ncn1CCCO`, the inhibition was 27.3% (active). As for `OC(CNCc1ccc2c(c1)OCO2)COc1ccccc1` (configuration not stated), the figure is -0.63% (inactive). Take `CC1C(=O)Nc2ccccc2N1C(=O)c1c(F)cccc1F` (configuration not stated): the inhibition was -14.5% (inactive).

As for `COc1ccc(C(=O)CN2C(=O)NC(C)(c3ccc(C)cc3)C2=O)cc1OC` (configuration not stated), the inhibition is 22.6% (inactive). To `O=C(/C=C/c1cccc([N+](=O)[O-])c1)N1CCN(Cc2ccccc2)CC1` belongs 33.7% (inactive). On to `COc1ccc(C2Nc3ccccc3C(=O)N2Cc2ccccc2)cc1Cn1nnc2ccccc21` (configuration not stated), for which the inhibition is 28.4% (active). In the case of `OC(CN1C2=NCCCN2c2ccccc21)c1ccc(Br)cc1` (configuration not stated), the inhibition was 13.8% (inactive).

As to `Nc1nc(NCc2ccccc2)n(-c2ccccc2)n1`, the inhibition was -7.72% (inactive).

As to `CCOc1ccc(N=C2SC(C(=O)O)CC(=O)N2C)cc1` (configuration not stated), the inhibition was -6.69% (inactive). To `CN(Cc1ccccc1)c1nc2c(c(=O)[nH]c(=O)n2C)n1CCSc1nc2ccccc2[nH]1` belongs -4.5% (inactive); to `O=C(NCCCN1CCN(c2ccc(F)cc2)CC1)Nc1ccc([N+](=O)[O-])cc1`, 25.5% (active). As for `C[C@H](NC(=O)C1CC(=O)N(c2ccc3c(c2)OCO3)C1)C(=O)NCc1ccco1` (some centres not stated), the figure is 1.22% (inactive).

In the case of `NS(=O)(=O)c1cccc(NC(=O)CSc2nc3ccccc3n2-c2ccccc2)c1`, the inhibition is 0.27% (inactive).

Turning to `CN(C(=O)c1cccc(OC2CCN(S(=O)(=O)N(C)C)CC2)c1)C1CCOC1` (configuration not stated), the inhibition is -0.89% (inactive). To `O=C(NCc1ccc2c(c1)OCO2)c1cc(F)c(F)cc1Cl` belongs -4.33% (inactive). To `COCCN1C(=O)C(=O)/C(=C(/O)c2ccc(S(=O)(=O)N3CCCCC3)cc2)C1c1ccc(OC)c(OC)c1` (configuration not stated) belongs -6.88% (inactive); to `COC(=O)Cc1ccc(NC(=S)NCc2ccc(Cl)cc2)cc1`, -7.45% (inactive); to `CC(NCc1ccccc1OC1CCCC1)c1ccccc1` (configuration not stated), 30.2% (active). As for `CC(=O)Nc1ccc(NC(=O)CSc2nnnn2-c2ccccc2F)cc1`, the inhibition was -7.45% (inactive). With `CCOC(=O)C1CCN(C(=O)CN2C(=O)c3cccnc3Oc3ccc(C)cc32)CC1`, the inhibition is -8.59% (inactive). As for `COc1ccc(-n2nc(C(=O)NCC(=O)N3CCN(c4ccccc4OC)CC3)c3ccccc3c2=O)c(OC)c1`, the figure is 1.21% (inactive); as for `CCOc1ccc(S(=O)(=O)NCCCn2ccnc2)cc1NC(C)=O`, -14.2% (inactive); as for `O=C(NC(Nc1nc2ccc([N+](=O)[O-])cc2s1)(C(F)(F)F)C(F)(F)F)c1ccccc1`, 27.1% (active). As for `Cn1cc([N+](=O)[O-])c(C(=O)Nc2cnn(Cc3ccc(F)cc3)c2)n1`, the inhibition is -7.64% (inactive). To `Brc1ccccc1CN1CCC(Cc2ccccc2)CC1` belongs -13.6% (inactive); to `CCN1/C(=C/c2ccc3ccc(C)cc3[n+]2CC)Sc2ccccc21`, 38.4% (active). As for `COc1ccc(NC(=O)C2C3CCC(O3)C2C(=O)O)cc1OC` (configuration not stated), the figure is -10.2% (inactive); as for `CS(=O)(=O)N(Cc1nc2sc3c(c2c(=O)[nH]1)CCCC3)C1CCCCC1`, 1.34% (inactive); as for `COc1ccc(C2Nc3ccccc3C(=O)N2c2ccc(F)cc2)cc1Cn1nnc2ccccc21` (configuration not stated), -1.83% (inactive).

`Nc1ccn(C2CC(O)C(CO)O2)c(=O)n1` (configuration not stated): the inhibition is -7.05% (inactive). As for `Fc1ccccc1Cn1cnc(NC(=S)NCCc2ccccc2)n1`, the figure is 10.1% (inactive); as for `COc1cccc(-c2cc(C(=O)N3CCN(c4ccccc4OC)CC3)no2)c1`, -15.8% (inactive); as for `COc1ccc(S(=O)(=O)N2CCCCC2)cc1Br`, 20.2% (active).

Turning to `Cc1ccc(C(=O)NCCN2CCOCC2)cc1C`, the inhibition is 3.82% (inactive). As to `COC(=O)c1ccc(N2CCOCC2)c(NC(=O)c2ccc3c(c2)OCCO3)c1`, the inhibition was -10.5% (inactive). To `CCN1CCN(c2c(Cl)cccc2NC(=O)c2ccc(Br)o2)CC1` belongs 23.7% (active); to `O=C(COc1ccc(Cl)cc1)NC(=S)Nc1ccccc1N1CCOCC1`, -6.56% (inactive); to `Cc1ccc(NC(=O)C/C(N)=N/O)cc1Cl`, -9.83% (inactive). Turning to `CC(NC(=O)c1cc(=O)[nH]c2ccccc12)c1ccc(F)cc1F` (configuration not stated), the inhibition is 0.31% (inactive). To `COc1cccc(NC(=O)c2ccc(Cn3cc([N+](=O)[O-])cn3)o2)c1` belongs -2.16% (inactive).

As for `CC1CCN(S(=O)(=O)c2ccc(S(=O)(=O)NCc3cccnc3)cc2)CC1`, the inhibition was -1.72% (inactive). With `COc1ccc([N+](=O)[O-])cc1N(CC(O)CN(CC(C)C)CC(C)C)S(=O)(=O)c1ccc(C)cc1` (configuration not stated), the inhibition is 21.7% (active). For the molecule `COC(=O)C(C)Oc1ccc2c(c1)O/C(=C\c1cccc(Br)c1)C2=O` (configuration not stated), the inhibition is -5.02% (inactive). `COc1ccc(C2CC(=O)NC(=O)C2)cc1`: the inhibition is 23% (inactive). To `CCn1ccnc1CN(C)C(=O)c1cc(COc2ccc(-n3cncn3)cc2)on1` belongs -16.5% (inactive); to `Cc1ccccc1CN1C[C@@H]2C[C@@H](c3ccc4nsnc4c3)N3CCC[C@@]23C1=O`, -4.53% (inactive); to `Cn1nccc1C(=O)N1CCCC(C(=O)c2ccc(Oc3ccccc3)cc2)C1` (configuration not stated), -11.3% (inactive). As for `COc1cccc(OC)c1C(=O)NC(=S)Nc1ccc(N2CCOCC2)c(Cl)c1`, the figure is -6.83% (inactive); as for `N#Cc1ccccc1NC(=O)c1ccc2c(c1)OCO2`, -3.22% (inactive); as for `Cc1cccc(N(C(=O)c2csnn2)C(C(=O)NCc2ccccc2)c2ccncc2)c1` (configuration not stated), -21.8% (inactive). For the molecule `O=C(CN1C(=O)NC2(CCCC2)C1=O)Nc1ccc(F)c(F)c1F`, the inhibition is 11.1% (inactive). To `Cc1ccnc(N2C(=O)c3ccccc3C2Nc2ccc3c(c2)OCCO3)c1` (configuration not stated) belongs -8.69% (inactive); to `CCCCCCCCCCOC(=O)Cn1c(COc2ccc(C)cc2)[n+](C)c2ccccc21`, 19.5% (inactive); to `COc1ccc(NC(=O)CCCC2CCCCC2)c(OC)c1`, 14.9% (inactive). To `CC1(C)CC(CNCCC(c2ccc(F)cc2)c2ccco2)CCO1` (configuration not stated) belongs 27.9% (active); to `CCOC(=O)C1Sc2[nH]c(=O)sc2C(c2ccc(Cl)cc2)C1C(=O)OCC` (configuration not stated), -3.9% (inactive); to `O=C(Nc1nc(-c2ccncc2)cs1)C1COc2ccccc2O1` (configuration not stated), -9.64% (inactive).

Regarding `CCCCNC(=O)CSc1nc2ccc(NC(=O)CSc3nnc(COc4ccccc4C)n3C)cc2s1`, the inhibition is 8.43% (inactive). As for `CC(C)CN(C(=O)c1cccc(S(=O)(=O)N2CCCCC2)c1)C1CCS(=O)(=O)C1` (configuration not stated), the figure is 3.39% (inactive). Regarding `Cc1nn(-c2ccccc2)c2c1c(C)c(CCC(=O)NCC1CCCO1)c(=O)n2C` (configuration not stated), the inhibition is -15.7% (inactive). To `Cc1cc(C)cc(NC(=O)C2CCCN(S(=O)(=O)c3ccc4[nH]c(=O)ccc4c3)C2)c1` (configuration not stated) belongs -6.12% (inactive); to `COc1ccccc1N1CCN(C(=O)c2ccc(NC3=NC4CS(=O)(=O)CC4S3)cc2)CC1` (configuration not stated), -7.21% (inactive); to `CCc1ccc2nc(N(CCCN(C)C)C(=O)c3ccc4c(c3)OCCO4)sc2c1`, 22.4% (active). As to `Cc1cc(-c2ccc(S(=O)(=O)N3CCc4ccccc4C3)s2)on1`, the inhibition is 1.59% (inactive).

For orientation: inhibition means the change of the read-out against control, counted positive when it falls.
